From PubChem BioAssay (Tox21)
Records with an inconclusive call do not appear. Active and inactive are the calls of the source. Calls follow the shape of the dose curve; as a rule, active = well fitted inhibition curve with a large enough effect in the repeat runs; inconclusive = weak or mixed curves; inactive = flat fitted curve, though single readings scatter.

test: qHTS assay to identify small molecule HDAC inhibitors (AID 1259364); conditions: HCT-116 HDAC-Glo I/II luminescence, 2 h; series mostly up to 92.4 µM; activity change, negative = inhibition: at the top concentration; also: nearly all actives have a fitted effect of over 45% in size; as to activity change, negative = inhibition: top concentration of the series differs between compounds
Text: U.S. Tox21 Program National Center for Advancing Translational Sciences [NCATS] NIH Chemical Genomics Center [NCGC] U.S. Environmental Protection Agency [EPA] National Institutes of Environmental Health Sciences [NIEHS] National Toxicology Program [NTP] U.S. Food and Drug Administration [FDA] Tox21 Assay Overview: Histone deacetylases (HDACs) are a group of epigenetic enzymes that regulate gene expression by histone deacetylation. HDACs are capable of introducing epigenetic modifications and such aberrations contribute to the onset and progression of several human diseases, thus making HDACs a popular therapeutic target. For identifying endogenous class I/II HDAC inhibitors a homogenous, luminogenic HDAC I/II cell based assay was used to measure the relative activity of class I and II HDACs from cells. Wild type HCT-116 cells were used to screen Tox21 libraries for identifying class I/II HDAC inhibitors.
Tox21 Assay Protocol Summary: HCT-116 cells were dispensed at 1,500 per well in 5uL of culture medium into white solid bottom 1536-well plates (Greiner Bio-One, Monroe, NC) using a Multidrop Combi (Thermo Scientific, Waltham, MA) dispenser. The assay plates were incubated at 37 C and 5% CO2 for an overnight, and then 23nL of compounds dissolved in DMSO and positive control were transferred using a Pintool station (Wako, San Diego, CA). The assay plates were incubated at 37C and 5% CO2 for 2hr. After compound treatment, 4uL of HDAC-Glo reagent (Promega Corporation, Madison, WI) was added to each well of the assay plates using Flying Reagent Dispenser (FRD, Aurora Discovery, San Diego, CA) and incubated the assay plates at room temperature for 30min. The luminescence signal was quantified using a ViewLux plate reader (Perkin Elmer, Shelton, CT).
% is scaled to controls: 0 for no effect and ±100 for the full control effect; potency is read from the fitted curve at half-maximal effect.

Row | Structure (SMILES) | activity change, negative = inhibition | Potency
1 | CC(C)c1cccc(C(C)C)c1N1C(=O)c2ccc(O)cc2C1=O | 4.94% (inactive) | –
2 | O=C(O)Cc1ccc(OCCNC[C@H](O)c2ccccc2)cc1 | 13.9% [at 42.5 µM] (inactive) | –
3 | CCC(=O)CC(C)CC (stereo not given) | 2.62% [at 0.349 µM] (inactive) | –
4 | CCc1c(Br)c(Br)c(Br)c(Br)c1Br | 0.526% (inactive) | –
5 | CCc1cccc(C)c1 | 0.734% (inactive) | –
6 | Cc1cccc(C)c1NC(=O)CN1CCN(CCCC(c2ccc(F)cc2)c2ccc(F)cc2)CC1 | 1.63% [at 42.5 µM] (inactive) | –
7 | COCC(=O)O[C@]1(CCN(C)CCCc2nc3ccccc3[nH]2)CCc2cc(F)ccc2[C@@H]1C(C)C | 11.4% [at 42.5 µM] (inactive) | –
8 | CCCCCCC(C)OC(=O)COc1nc(F)c(Cl)c(N)c1Cl (stereo not given) | 2.2% (inactive) | –
9 | OCCN1CN(CCO)CN(CCO)C1 | 1.6% (inactive) | –
10 | CC(C)(C)c1n[nH]c(=O)n(N)c1=O | 0.335% (inactive) | –
11 | CCCCCCCCCCOCC(O)CN (stereo not given) | 1.31% [at 42.5 µM] (inactive) | –
12 | Clc1ccc(C(Cn2ccnc2)OCc2c(Cl)cccc2Cl)c(Cl)c1 (stereo not given) | -12.4% [at 42.5 µM] (inactive) | –
13 | N#CSCSc1nc2ccccc2s1 | – | 19.3 µM (active)
14 | C=C[C@](C)(O)CC[C@@H]1[C@@]2(C)CCCC(C)(C)[C@@H]2CC[C@@]1(C)O | -4.56% (inactive) | –
15 | O=C(O)CC(=O)O | -4.17% (inactive) | –
16 | CC1=C(/C=C/C(C)=C/C=C/C(C)=C\C=O)C(C)(C)CCC1 | 9.26% (inactive) | –
17 | COc1cc(C(=O)NS(=O)(=O)c2ccccc2C)ccc1Cc1cn(C)c2ccc(NC(=O)OC3CCCC3)cc12 | -1.16% [at 42.5 µM] (inactive) | –
18 | O=C1OC(OC(=O)c2cccnc2Nc2cccc(C(F)(F)F)c2)c2ccccc21 (stereo not given) | -23.1% [at 42.5 µM] (inactive) | –
19 | COc1cc(C=C2CCC/C(=C\c3ccc(O)c(OC)c3)C2=O)ccc1O | -1.92% [at 42.5 µM] (inactive) | –
20 | C/C=C/CO | 5.34% (inactive) | –

Row | Structure (SMILES) | activity change, negative = inhibition | Potency
21 | CN(Cc1cc(Br)cc(Br)c1N)C1CCCCC1 | -2.53% [at 42.5 µM] (inactive) | –
22 | C/C=C/C(=O)C1=C(C)CCCC1(C)C | -6.14% (inactive) | –
23 | CCCCC(CC)COC(=O)c1ccc(O)cc1 (stereo not given) | 0.0445% (inactive) | –
24 | CSc1c(Cl)c(Cl)c(Cl)c(Cl)c1Cl | -2.48% (inactive) | –
25 | CC=O | 12.5% (inactive) | –
26 | CC(C)=CCCC(C)O (stereo not given) | 3.59% (inactive) | –
27 | CCCC(C)CCC(C)=O (stereo not given) | 3.74% (inactive) | –
28 | O=S(=O)(O)CCCN1CCOCC1 | 0.913% (inactive) | –
29 | CCCN(CCc1cccs1)[C@H]1CCc2c(O)cccc2C1 | 5.2% [at 42.5 µM] (inactive) | –
30 | CC(COC(=O)c1ccccc1)OC(=O)c1ccccc1 (stereo not given) | -1.36% (inactive) | –
31 | NC(=O)c1ccccc1N | 1.65% (inactive) | –
32 | N[C@@H](CSSC[C@H](N)C(=O)O)C(=O)O | -1.21% [at 0.349 µM] (inactive) | –
33 | Cc1nc(Nc2ncc(C(=O)Nc3c(C)cccc3Cl)s2)cc(N2CCN(CCO)CC2)n1 | -3.1% [at 42.5 µM] (inactive) | –
34 | COc1ccccc1C=O | 7.12% (inactive) | –
35 | O=C1C=CC(=O)N1c1ccccc1 | – | 27.3 µM (active)
36 | C1CC(COCC2CO2)CCC1COCC1CO1 (stereo not given) | -1.72% (inactive) | –
37 | Oc1cc2ccccc2cc1O | -0.281% (inactive) | –
38 | O=C1NC2CCCCN2C12CCN(CCCN1c3ccccc3CCc3ccc(Cl)cc31)CC2 (stereo not given) | -6.2% [at 42.5 µM] (inactive) | –
39 | CC1=CCC(=O)O1 | -0.492% (inactive) | –
40 | CCCCCCCC(=O)OCC | 1.74% (inactive) | –
